# Test results reported in PubChem BioAssay (NCATS).
# Records with an inconclusive call do not appear. Active and inactive are the calls of the source. Unless noted, calls come from the whole dose curve.
# Assays:
# [1] = molecular target: Glucocorticoid receptor (Homo sapiens) (UniProt P04150); assay: qHTS assay for small molecule agonists of glucocorticoid receptor signaling (AID 588532; active = well fitted curve in the direction sought with a large enough effect in the signal ratio, with a control signal flat; the % refers to the signal ratio;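 note: 100% = dexamethasone at 0.1 µM and 0% = DMSO only wells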); conditions: HeLa MMTV-bla, beta-lactamase ratio, agonist, 18 h; activation: stronger effect = higher value, percent of dexamethasone control, DMSO zero
# Summary of the method: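 Using MMTV-bla HeLa cells in medium with 1% stripped FBS and 25 mM HEPES, compounds were titrated and incubated overnight-length (18 h). Beta-lactamase cleavage of CCF4 was quantified by dual-emission fluorescence.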
# [2] = molecular target: Glucocorticoid receptor (Homo sapiens) (UniProt P04150); assay: qHTS assay for small molecule antagonists of glucocorticoid receptor signaling (AID 588533; active = well fitted inhibition curve with a large enough effect in the signal ratio, with a control signal flat, not every such curve was filed as active; the % refers to the signal ratio;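 note: cells stimulated with 2 nM dexamethasone as agonist; % is set by controls: 0 for no effect and ±100 for the full control effect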)
# Summary of the method: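 Antagonist-mode qHTS: compound titrations added to GRE-bla HeLa cells, then dexamethasone 2 nM final; 18 h, 37 C. CCF4 FRET fluorescence normalized to dexamethasone and DMSO; IC50 from Hill fit.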
# [3] = molecular target: Peroxisome proliferator-activated receptor delta (Homo sapiens) (UniProt Q03181); assay: qHTS assay for small molecule agonists of peroxisome proliferator-activated receptor delta signaling (AID 588534);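 note: 0% = DMSO basal wells and 100% = positive control agonist at 10 µM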
# Summary of the method: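 Reporter cells were plated and held 5 hrs at 37 C before compounds were added. After 18 hrs at 37 C, CCF4 dye was loaded for 2 hrs at RT and fluorescence measured.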
# [4] = qHTS assay for small molecule antagonists of peroxisome proliferator-activated receptor delta signaling (AID 588535; active = well fitted inhibition curve with a large enough effect in the signal ratio, with a control signal flat, not every such curve was filed as active; the % refers to the signal ratio;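 for max response: cells co-treated with a PPAR-delta agonist as stimulator during compound exposure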); conditions: HEK293T PPARd-UAS-bla, beta-lactamase FRET ratio, 18 h; 460 nm channel
# Summary of the method: (§1)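 Cell-based beta-lactamase assay in antagonist mode: 4000 HEK293T PPAR-delta-UAS-bla cells per well, 5 hr preincubation then 18 hr compound incubation at 37 C. IC50 obtained by Hill equation fitting.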
# [5] = molecular target: Peroxisome proliferator-activated receptor delta (Homo sapiens) (UniProt Q03181); assay: as above
# Summary of the method: as §1
# [6] = molecular target: Vitamin D3 receptor (Homo sapiens) (UniProt P11473); assay: qHTS assay for small molecule antagonists of vitamin D receptor signaling (AID 588541);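 note: receptor activated by calcitriol during compound treatment; series mostly up to about 77 µM; % is set by controls: 0 for no effect and ±100 for the full control effect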
# Summary of the method: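 Antagonist-mode beta-lactamase reporter assay: HEK293T VDR-UAS-bla cells were exposed to titrated compound alongside 1-alpha,25-dihydroxyvitamin D3 at 3 nM final for 16 h. Values were normalized to the 50 nM agonist control and DMSO basal, with IC50 and efficacy from Hill equation fits.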
# [7] = qHTS assay for small molecule agonists of retinoid X receptor alpha signaling (AID 588544); conditions: HEK293T RXRa-UAS-bla, beta-lactamase reporter, 18 h; 530 nm emission;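 for activation: 0% = DMSO basal wells and 100% = reference agonist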
# [8] = molecular target: Retinoic acid receptor RXR-alpha (Homo sapiens) (UniProt P19793); assay: as above
# [9] = molecular target: Thyroid hormone receptor beta (Homo sapiens) (UniProt P10828); assay: qHTS assay for small molecule agonists of thyroid hormone receptor beta signaling (AID 588545);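 note: 0% = DMSO only and 100% = 10 nM T3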
# Summary of the method: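 TR-UAS-bla-GripTite HEK 293 cells in medium with 2% charcoal/dextran FBS, 0.1 mM NEAA and 1 mM sodium pyruvate were treated with titrated compounds for 18 hrs at 37 C. Beta-lactamase reporter was read with CCF4 dye (ex 405, em 460/530 nm); EC50 from Hill fits.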
# [10] = qHTS assay for small molecule activators of the p53 signaling pathway (AID 651743; active = well fitted activation curve with a large enough effect in the signal ratio, not every such curve was filed as active; the % refers to the signal ratio; note: series mostly up to about 92 µM; % of control where 0% means no effect); conditions: HCT-116 p53RE-bla, beta-lactamase FRET ratio, 16 h; activation: stronger effect = higher value
# Summary of the method: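 Screen for p53 pathway agonists uses stably transfected p53RE-bla HCT-116 cells, 4,000 per well, treated 16 h at 37 C with compounds in DMSO.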
# [11] = qHTS assay for small molecule activators of the nuclear factor-kappa B (NF-kB) signaling pathway (AID 651749; active = well fitted activation curve with a large enough effect in the signal ratio; the % refers to the signal ratio; note: series mostly up to about 77 µM; % of control where 0% means no effect); conditions: NF-kB-bla ME-180 cells, beta-lactamase FRET ratio, 16 h; activation: stronger effect = higher value
# Summary of the method: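 Stably transfected ME-180 line; NF-kB response element upstream of beta-lactamase. Treatment: compound or DMSO, 16 hr. Detection: fluorescent FRET substrate.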
# [12] = qHTS assay for environmental chemicals that activate the Aryl hydrocarbon Receptor (AhR) signaling pathway (AID 651777; active = well fitted curve in the direction sought with a large enough effect; an effect the other way counts as inactive or inconclusive; note: nearly all actives have a fitted effect of over 15% in size; note: potency is the fitted concentration of half-maximal effect; for activation: % of control where 0% means no effect); conditions: 1A2-DRE human hepatoma cells, luciferase, 24 h; activation: stronger effect = higher value
# Summary of the method: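 Measured luciferase activity, read 30 min after One-Glo addition at room temperature, from human hepatoma cells bearing a dioxin response element–CYP1A2 promoter reporter and exposed to compound for 24 hr at 37 C.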
# [13] = molecular target: Peroxisome proliferator-activated receptor alpha (Homo sapiens) (UniProt Q07869); assay: qHTS assay for small molecule agonists of the peroxisome proliferator-activated receptor alpha (PPARalpha) signaling pathway (AID 651778; active = well fitted curve in the direction sought with a large enough effect; an effect the other way counts as inactive or inconclusive; note: % of control where 0% means no effect); conditions: PathHunter PPARalpha complementation, chemiluminescence, 6 h; max response: stronger effect = higher value
# Summary of the method: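 Chemiluminescence from complemented enzyme reported PPARalpha activation in cells after 6 hr of compound treatment at 37 C. The detection reagent was incubated for 60 min at room temperature, and compounds were scored as agonists.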
# [14] = qHTS assay for small molecule agonists of the antioxidant response element (ARE) signaling pathway measured by Nrf2-dependant transcriptional activity (AID 720636; active = well fitted curve in the direction sought with a large enough effect in the repeat runs; an effect the other way counts as inactive or inconclusive;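 note: HepG2 cells with an ARE-driven luciferase reporter; % of control where 0% means no effect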)
# Summary of the method: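 In HepG2 cells engineered with an Nrf2-responsive luciferase gene, ARE induction was quantified as luminescence after 16 hr compound treatment at 37 C.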
# [15] = qHTS assay for small molecule agonists of the antioxidant response element (ARE) signaling pathway measured by Nrf2-dependant transcriptional activity - cell viability counter screen (AID 720653; active = well fitted curve in the direction sought with a large enough effect in the repeat runs; an effect the other way counts as inactive or inconclusive; note: % is set by controls: 0 for no effect and ±100 for the full control effect); conditions: ARE-bla HepG2 viability, CellTiter-Glo ATP luminescence, 16 h; max response: stronger effect = lower value
# Summary of the method: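 Cytotoxicity counter screen: intracellular ATP quantified by CellTiter-Glo luminescence in the same ARE-bla HepG2 plates, after 16 h compound exposure and a 2 h beta-lactamase substrate step.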
# [16] = qHTS assay for cell viability of HEK293 cells (AID 743288; active = well fitted curve in the direction sought with a large enough effect; an effect the other way counts as inactive or inconclusive; note: % is set by controls: 0 for no effect and ±100 for the full control effect; nearly all actives have a fitted effect of over 50% in size); conditions: ATP luminescence (CellTiter-Glo), 18 h; max response: stronger effect = lower value
# Summary of the method: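 Luminescent ATP quantitation served as the viability read-out. Cells (parental HEK293, 2,000/well) received compounds after at least 5 h at 37 C and were exposed for 18 h before a 30 min room-temperature reagent step.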
# [17] = qHTS assay for cell viability of the p53RE-bla HCT-116 cell line (AID 743292; active = well fitted curve in the direction sought with a large enough effect; an effect the other way counts as inactive or inconclusive; note: % is set by controls: 0 for no effect and ±100 for the full control effect; nearly all actives have a fitted effect of over 55% in size)
# Summary of the method: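 Intracellular ATP of p53RE-bla HCT-116 cells measured by luciferase luminescence following 16 h compound incubation at 37 C; DMSO-only wells served as vehicle controls.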
# [18] = molecular target: Nuclear receptor subfamily 1 group I member 2 (Rattus norvegicus) (UniProt Q9R1A7); assay: qHTS assay for small molecule activators of the rat pregnane X receptor (rPXR) signaling pathway (AID 651751; call rule not given here; note: 0% is about no effect); conditions: rPXR reporter cells, luciferase (One-Glo), 24 h
# [19] = qHTS assay for small molecule activators of the human pregnane X receptor (PXR) signaling pathway (AID 720659; call rule not given here; note: 0% is about no effect)
# [20] = molecular target: Bile acid receptor (Homo sapiens) (UniProt Q96RI1); assay: qHTS assay for small molecule agonists of farnesoid X receptor signaling (AID 588527); conditions: HEK293T FXR-UAS-bla, beta-lactamase ratio, 16 h; activation: stronger effect = higher value;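 note: series mostly up to about 77 µM; 0% = vehicle basal and 100% = reference agonist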
# Summary of the method: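 FXR-UAS-bla HEK293T, 10% dialyzed FBS; cpds up to 92 uM titration, 16 h 37 C; CCF4 dye 2 h RT; fluorescence. Normalized to chenodeoxycholic acid 100 uM (100%) and DMSO (0%); Hill fit gives EC50, efficacy.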
# [21] = molecular target: Peroxisome proliferator-activated receptor gamma (Homo sapiens) (UniProt P37231); assay: qHTS assay for small molecule agonists of peroxisome proliferator-activated receptor gamma signaling (AID 588536; active = well fitted curve in the direction sought with a large enough effect in the signal ratio, with a control signal flat, not every such curve was filed as active; the % refers to the signal ratio;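 note: 0% = DMSO basal wells and 100% = rosiglitazone at 2 µM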)
# Summary of the method: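 PPAR-gamma-UAS-bla HEK293 cells in medium with 1% charcoal/dextran-treated FBS were exposed to compounds for 16 h at 37 C. Beta-lactamase activity was read with CCF4 substrate (405 nm excitation, 460/530 nm emission).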
# [22] = molecular target: Peroxisome proliferator-activated receptor gamma (Homo sapiens) (UniProt P37231); assay: qHTS assay for small molecule antagonists of peroxisome proliferator-activated receptor gamma signaling (AID 588537; active = well fitted inhibition curve with a large enough effect in the signal ratio, with a control signal flat, not every such curve was filed as active; the % refers to the signal ratio;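 note: reporter cells co-stimulated with 50 nM rosiglitazone agonist during compound treatment; % of control where 0% means no effect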)
# Summary of the method: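 Inhibitors of agonist-stimulated UAS-bla reporter activity were sought in HEK293 cells; rosiglitazone (50 nM) defined full signal and DMSO baseline. Curves fitted to Hill model gave IC50 and efficacy.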
# [23] = qHTS assay for small molecule antagonists of retinoid X receptor alpha signaling (AID 588546; active = well fitted inhibition curve with a large enough effect in the signal ratio, with a control signal flat, not every such curve was filed as active; the % refers to the signal ratio;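 note: cells stimulated with 9-cis-retinoic acid as agonist; % is set by controls: 0 for no effect and ±100 for the full control effect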); conditions: HEK293T RXRa-UAS-bla, beta-lactamase ratio, antagonist mode; measured here: W530 green channel, cytotoxicity proxy
# Summary of the method: (§2)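 Beta-lactamase reporter inhibition, read as CCF4 fluorescence ratio (ex 405, em 460/530 nm) after 2 h at RT. HEK293T UAS-bla cells, 2500/well, were stimulated with 9-cis-RA at 500 or 100 nM final alongside test compound for 18 h at 37 C.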
# [24] = molecular target: Retinoic acid receptor RXR-alpha (Homo sapiens) (UniProt P19793); assay: as above; conditions: HEK293T RXRa-UAS-bla, beta-lactamase ratio, antagonist mode
# Summary of the method: as §2
# [25] = molecular target: Thyroid hormone receptor beta (Homo sapiens) (UniProt P10828); assay: qHTS assay for small molecule antagonists of thyroid hormone receptor beta signaling (AID 588547; active = well fitted inhibition curve with a large enough effect in the signal ratio, with a control signal flat, not every such curve was filed as active; the % refers to the signal ratio); conditions: TR-UAS-bla HEK293, beta-lactamase ratio, antagonist mode, 18 h
# Summary of the method: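 Inhibition of T3-driven (0.4nM final) beta-lactamase reporter activity was measured over 0.59 nM to 92 uM compound after 18 h at 37 C. The cells were GripTite HEK293 TR-UAS-bla in charcoal/dextran-stripped serum, with CCF4 ratio read-out and IC50 from Hill fits.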
# [26] = molecular target: Vitamin D3 receptor (Homo sapiens) (UniProt P11473); assay: qHTS assay for small molecule agonists of vitamin D receptor signaling (AID 588543);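 note: 0% = DMSO basal and 100% = reference agonist control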
# Summary of the method: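 Measured: β-lactamase reporter activity (CCF4, 405 nm excitation, 460/530 nm emission) in HEK293T VDR-UAS-bla cells after 16 h compound exposure at 37 °C. Normalization against 50 nM 1α,25-dihydroxyvitamin D3 and DMSO; Hill-fit EC50.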
# Sequence of Peroxisome proliferator-activated receptor delta (Homo sapiens) (Q03181 whole entry, looked up): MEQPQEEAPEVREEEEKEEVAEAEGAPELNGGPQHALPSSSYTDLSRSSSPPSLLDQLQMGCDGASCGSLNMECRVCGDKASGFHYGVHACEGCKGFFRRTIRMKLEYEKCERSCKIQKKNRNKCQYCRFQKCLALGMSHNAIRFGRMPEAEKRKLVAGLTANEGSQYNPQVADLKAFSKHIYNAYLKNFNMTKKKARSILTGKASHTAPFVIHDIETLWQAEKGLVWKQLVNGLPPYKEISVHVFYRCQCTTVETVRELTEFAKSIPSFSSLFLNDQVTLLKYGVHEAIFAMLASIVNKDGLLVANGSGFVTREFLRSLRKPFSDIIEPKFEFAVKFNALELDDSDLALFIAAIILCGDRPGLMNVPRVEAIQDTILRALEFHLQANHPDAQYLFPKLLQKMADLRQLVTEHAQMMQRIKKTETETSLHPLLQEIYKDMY
# Sequence of Vitamin D3 receptor (Homo sapiens) (P11473 whole entry, looked up): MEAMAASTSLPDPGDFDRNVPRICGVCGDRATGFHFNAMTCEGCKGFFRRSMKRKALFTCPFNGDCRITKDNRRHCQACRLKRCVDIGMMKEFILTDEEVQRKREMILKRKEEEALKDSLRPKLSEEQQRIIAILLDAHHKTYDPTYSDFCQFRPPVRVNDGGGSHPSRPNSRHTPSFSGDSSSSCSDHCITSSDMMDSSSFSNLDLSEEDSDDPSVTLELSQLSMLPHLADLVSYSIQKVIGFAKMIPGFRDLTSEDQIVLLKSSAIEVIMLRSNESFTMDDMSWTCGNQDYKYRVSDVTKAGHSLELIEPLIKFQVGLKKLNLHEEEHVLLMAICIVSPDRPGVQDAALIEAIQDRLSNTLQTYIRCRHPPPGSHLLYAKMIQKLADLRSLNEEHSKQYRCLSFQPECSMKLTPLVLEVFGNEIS
# Sequence of Glucocorticoid receptor (Homo sapiens) (P04150 whole entry, looked up): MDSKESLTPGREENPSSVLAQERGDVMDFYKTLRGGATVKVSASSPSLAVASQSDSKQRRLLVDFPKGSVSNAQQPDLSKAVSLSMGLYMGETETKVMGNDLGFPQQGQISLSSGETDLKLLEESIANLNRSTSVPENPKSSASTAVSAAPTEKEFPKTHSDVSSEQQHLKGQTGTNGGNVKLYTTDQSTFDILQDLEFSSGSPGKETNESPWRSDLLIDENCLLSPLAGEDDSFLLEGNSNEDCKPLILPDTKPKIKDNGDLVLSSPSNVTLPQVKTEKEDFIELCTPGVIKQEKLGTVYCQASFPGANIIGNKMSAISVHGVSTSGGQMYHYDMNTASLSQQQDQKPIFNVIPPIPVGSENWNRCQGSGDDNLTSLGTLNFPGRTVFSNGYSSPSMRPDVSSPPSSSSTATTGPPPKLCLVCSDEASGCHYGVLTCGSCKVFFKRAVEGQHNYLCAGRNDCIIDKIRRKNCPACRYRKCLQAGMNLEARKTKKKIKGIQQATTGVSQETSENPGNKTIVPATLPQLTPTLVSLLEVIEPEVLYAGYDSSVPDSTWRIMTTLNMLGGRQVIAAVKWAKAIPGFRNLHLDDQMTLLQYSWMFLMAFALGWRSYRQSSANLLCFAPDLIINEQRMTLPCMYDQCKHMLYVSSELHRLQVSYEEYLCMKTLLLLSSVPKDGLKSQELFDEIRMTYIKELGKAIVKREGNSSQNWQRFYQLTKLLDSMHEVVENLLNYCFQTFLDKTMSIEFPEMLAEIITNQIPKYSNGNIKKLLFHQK
# Sequence of Thyroid hormone receptor beta (Homo sapiens) (P10828 whole entry, looked up): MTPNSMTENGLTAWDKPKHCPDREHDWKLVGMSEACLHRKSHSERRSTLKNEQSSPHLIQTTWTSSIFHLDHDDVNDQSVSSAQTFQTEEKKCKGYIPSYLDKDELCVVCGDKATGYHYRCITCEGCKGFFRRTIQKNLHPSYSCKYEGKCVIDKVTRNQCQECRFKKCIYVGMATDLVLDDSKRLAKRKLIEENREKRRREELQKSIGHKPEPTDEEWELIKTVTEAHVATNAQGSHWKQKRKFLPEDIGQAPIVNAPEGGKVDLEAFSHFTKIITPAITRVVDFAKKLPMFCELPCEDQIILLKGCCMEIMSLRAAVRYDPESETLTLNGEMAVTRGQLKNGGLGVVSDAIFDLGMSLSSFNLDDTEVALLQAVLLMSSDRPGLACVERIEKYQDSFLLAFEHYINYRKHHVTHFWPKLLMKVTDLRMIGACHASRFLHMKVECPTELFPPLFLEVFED
# Sequence of Peroxisome proliferator-activated receptor alpha (Homo sapiens) (Q07869 whole entry, looked up): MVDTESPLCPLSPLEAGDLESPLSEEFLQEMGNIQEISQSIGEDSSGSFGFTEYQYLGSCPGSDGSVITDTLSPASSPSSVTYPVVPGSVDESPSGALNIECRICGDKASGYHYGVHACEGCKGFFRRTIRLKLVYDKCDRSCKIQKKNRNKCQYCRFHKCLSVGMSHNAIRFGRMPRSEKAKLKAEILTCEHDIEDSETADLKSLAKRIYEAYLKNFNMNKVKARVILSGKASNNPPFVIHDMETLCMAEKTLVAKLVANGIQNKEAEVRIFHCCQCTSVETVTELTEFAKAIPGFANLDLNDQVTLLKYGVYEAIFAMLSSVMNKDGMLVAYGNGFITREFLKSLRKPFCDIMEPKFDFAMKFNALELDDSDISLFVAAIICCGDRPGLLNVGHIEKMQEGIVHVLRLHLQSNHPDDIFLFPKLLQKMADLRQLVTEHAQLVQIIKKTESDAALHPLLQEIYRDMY
# Sequence of Retinoic acid receptor RXR-alpha (Homo sapiens) (P19793 whole entry, looked up): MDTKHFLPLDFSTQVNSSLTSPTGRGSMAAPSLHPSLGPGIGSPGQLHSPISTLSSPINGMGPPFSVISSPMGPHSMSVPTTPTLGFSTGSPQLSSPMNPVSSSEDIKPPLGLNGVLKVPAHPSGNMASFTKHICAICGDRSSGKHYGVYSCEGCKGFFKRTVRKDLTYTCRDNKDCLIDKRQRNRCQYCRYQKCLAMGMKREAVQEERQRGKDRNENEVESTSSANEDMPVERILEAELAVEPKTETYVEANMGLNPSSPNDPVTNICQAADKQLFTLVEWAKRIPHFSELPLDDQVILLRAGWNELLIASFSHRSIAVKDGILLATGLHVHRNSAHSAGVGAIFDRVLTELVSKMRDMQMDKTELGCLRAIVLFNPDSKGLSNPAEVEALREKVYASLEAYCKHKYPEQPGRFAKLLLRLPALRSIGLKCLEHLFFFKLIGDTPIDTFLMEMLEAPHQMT
# Sequence of Nuclear receptor subfamily 1 group I member 2 (Rattus norvegicus) (Q9R1A7 whole entry, looked up): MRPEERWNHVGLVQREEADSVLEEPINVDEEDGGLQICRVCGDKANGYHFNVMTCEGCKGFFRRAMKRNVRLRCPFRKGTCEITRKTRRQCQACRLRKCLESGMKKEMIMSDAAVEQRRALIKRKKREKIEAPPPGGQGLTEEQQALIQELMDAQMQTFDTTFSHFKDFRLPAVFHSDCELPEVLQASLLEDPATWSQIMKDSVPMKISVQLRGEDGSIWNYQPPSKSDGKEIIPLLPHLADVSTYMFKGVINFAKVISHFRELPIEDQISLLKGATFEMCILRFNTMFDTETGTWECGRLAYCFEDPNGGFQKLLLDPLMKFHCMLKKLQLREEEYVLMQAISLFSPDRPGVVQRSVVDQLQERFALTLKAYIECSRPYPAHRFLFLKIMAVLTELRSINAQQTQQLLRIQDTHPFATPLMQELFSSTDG
# Sequence of Peroxisome proliferator-activated receptor gamma (Homo sapiens) (P37231 whole entry, looked up): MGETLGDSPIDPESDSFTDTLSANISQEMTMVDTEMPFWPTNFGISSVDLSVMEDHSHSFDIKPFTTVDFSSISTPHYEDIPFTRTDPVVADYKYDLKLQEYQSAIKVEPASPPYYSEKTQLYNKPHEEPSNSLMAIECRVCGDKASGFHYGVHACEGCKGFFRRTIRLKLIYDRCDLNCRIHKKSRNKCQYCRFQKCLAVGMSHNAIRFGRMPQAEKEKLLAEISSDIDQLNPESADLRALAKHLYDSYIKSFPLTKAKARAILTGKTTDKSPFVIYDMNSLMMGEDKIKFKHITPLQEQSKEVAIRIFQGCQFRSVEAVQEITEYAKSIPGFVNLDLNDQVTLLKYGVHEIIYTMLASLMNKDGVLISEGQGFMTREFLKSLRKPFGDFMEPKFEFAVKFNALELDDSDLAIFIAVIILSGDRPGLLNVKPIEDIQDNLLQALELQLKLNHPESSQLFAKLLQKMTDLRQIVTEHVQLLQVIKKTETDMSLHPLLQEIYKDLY
# Sequence of Bile acid receptor (Homo sapiens) (Q96RI1 whole entry, looked up): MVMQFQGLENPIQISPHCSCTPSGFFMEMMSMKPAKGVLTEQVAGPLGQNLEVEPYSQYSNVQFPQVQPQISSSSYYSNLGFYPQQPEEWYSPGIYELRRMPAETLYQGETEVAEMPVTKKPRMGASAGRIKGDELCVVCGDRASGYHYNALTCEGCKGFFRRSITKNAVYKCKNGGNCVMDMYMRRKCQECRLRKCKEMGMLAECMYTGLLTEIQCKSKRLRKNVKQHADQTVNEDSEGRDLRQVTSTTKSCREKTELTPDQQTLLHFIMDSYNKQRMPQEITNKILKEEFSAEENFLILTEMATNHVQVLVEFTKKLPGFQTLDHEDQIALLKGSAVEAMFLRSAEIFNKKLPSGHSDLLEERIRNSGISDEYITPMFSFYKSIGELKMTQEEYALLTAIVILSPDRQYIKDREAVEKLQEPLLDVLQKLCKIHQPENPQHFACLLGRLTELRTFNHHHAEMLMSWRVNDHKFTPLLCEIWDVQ
smiles,measurement,setting,value
CCCSC(=O)N(CCC)CCC,activation,[1],-2.67% (inactive)
same,Potency,[2],inactive
same,outcome,[3],inactive
same,max response,[4],26.4%
same,Potency,[5],inactive
same,Potency,[6],inactive
same,max response,[7],-0.108%
same,Potency,[8],inactive
same,Potency,[9],inactive
same,activation,[10],5.3% (inactive)
same,activation,[11],0.695% (inactive)
same,activation,[12],1.67% (inactive)
same,max response,[13],-0.593% (inactive)
same,Potency,[14],inactive
same,max response,[15],-2.88% (inactive)
same,max response,[16],-7.74% (inactive)
same,Potency,[17],inactive
same,max response,[18],1.18% (inactive)
same,outcome,[19],inactive
Nc1ccccc1O,activation,[20],-1.93% (inactive)
same,outcome,[3],inactive
same,Potency,[12],12.6 µM (active)
CCNc1nc(Cl)nc(NC(C)(C)C#N)n1,activation,[1],-6.13% (inactive)
same,Potency,[2],inactive
same,outcome,[3],inactive
same,max response,[4],32.2%
same,Potency,[5],inactive
same,Potency,[21],inactive
same,Potency,[22],inactive
same,max response,[7],-4.23%
same,Potency,[8],inactive
same,Potency,[9],inactive
same,max response,[23],0.495%
same,max response,[24],-7.14% (inactive)
same,activity change % (negative = inhibition),[25],-10.7% (inactive)
same,activation,[10],-4.15% (inactive)
same,activation,[12],1.84% (inactive)
same,max response,[13],0.299% (inactive)
same,max response,[15],-18.8% (inactive)
same,max response,[16],4.63% (inactive)
same,Potency,[17],inactive
same,max response,[18],-0.0883% (inactive)
C#CC(C)(C)NC(=O)c1cc(Cl)cc(Cl)c1,activation,[1],-9.44% (inactive)
same,Potency,[2],inactive
same,outcome,[3],inactive
same,Potency,[6],inactive
same,outcome,[26],inactive
same,Potency,[8],inactive
same,Potency,[9],inactive
same,max response,[23],-11.2%
same,max response,[24],-9.81% (inactive)
same,activation,[10],-3.76% (inactive)
same,activation,[11],-1.42% (inactive)
same,max response,[13],7.64% (inactive)
same,Potency,[14],inactive
same,max response,[15],4.89% (inactive)
same,max response,[16],5.07% (inactive)
CCOc1cc(Oc2ccc(C(F)(F)F)cc2Cl)ccc1[N+](=O)[O-],activation,[1],-12.9% (inactive)
same,Potency,[2],inactive
same,outcome,[3],inactive
same,Potency,[9],inactive
same,max response,[23],-9.67%
same,max response,[24],-3.17% (inactive)
same,activation,[10],3.72% (inactive)
same,activation,[12],3.8% (inactive)
same,Potency,[14],inactive
same,max response,[15],-9.09% (inactive)
same,max response,[16],-7.71% (inactive)
